# Reference: PubChem BioAssay (NCI)
# About 83,000 compounds went through this panel and 20% of them were active in at least one assay; those are over-represented in the sample as a whole.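 Plates (96-well) were seeded with cells, treated with compound at one concentration, and incubated for 48 hours before percent growth was determined.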 A number with no mark means an inactive call. Activity calls are given as the source filed them. How the source made its calls: active means growth percent below 10; inactive means the rest.
# Assays:
# Assay in all cases: NCI-60 one-dose screen, 48 h (100 = growth as untreated, 0 = no growth, -100 = all killed)
# Conditions in all cases: 10 µM unless noted
# [1] = system: SR leukemia
# [2] = system: RPMI-8226 leukemia
# [3] = system: OVCAR-8 ovarian
# [4] = system: OVCAR-5 ovarian
# [5] = system: OVCAR-4 ovarian
# [6] = system: SK-OV-3 ovarian
# [7] = system: IGROV1 ovarian
# [8] = system: OVCAR-3 ovarian
# [9] = system: HS 578T breast
# [10] = system: NCI/ADR-RES ovarian
# [11] = system: T-47D breast
# [12] = system: BT-549 breast
# [13] = system: MDA-MB-435 melanoma
# [14] = system: SW-620 colon
# [15] = system: MCF7 breast
# [16] = system: HCT-116 colon
# [17] = system: HCC-2998 colon
# [18] = system: KM12 colon
SMILES,growth [1],growth [2],growth [3],growth [4] [%],growth [5],growth [6],growth [7] [%],growth [8],growth [9] [%],growth [10],growth [11],growth [12] [%],growth [13],growth [14] [%],growth [15],growth [16],growth [17] [%],growth [18] [%]
C/C(=N/O)c1ccc(NC(=O)Cn2nc(-c3ccc(Cl)cc3)nc2N)cc1,81.2%,93.4%,81.6%,108,119%,72.6%,89.7,104%,88.5,99.6%,87%,116,109%,104,84.9%,107%,103,98.4
COc1ccc(NC(=O)Nc2ccc(-c3ccc(OC)c(OC)c3)nc2C)cc1,57.3%,83.8%,47.4%,98,29.5%,74.8%,77.1,102%,40,85%,60.4%,50.4,65.2%,64.8,65.1%,49.4%,83.1,45.3
COc1ccc(C(=O)NC(=O)Nc2ccc3c(c2)NC(=O)/C3=C\c2[nH]c(C)c(C(=O)O)c2C)c(F)c1,58.2%,6.29% (active),56.4%,98.8,12%,74.1%,46.8,5.25% (active),49.4,74.1%,58.5%,21.7,66.4%,55,74.8%,59.6%,46.6,26.3
C=C1C(=O)O[C@H]2[C@H]1CC/C(CNC(=O)/C1=C/CC[C@@]3(C)O[C@H]3[C@H]3OC(=O)C(=C)[C@@H]3CC1)=C\CC[C@@]1(C)O[C@@H]21,92.4%,78.8%,92.2%,111,86.9%,89.8%,102,85.1%,112,99.7%,69.8%,101,96.4%,77.4,75%,82.5%,105,102
O=C(Nc1ccc(F)cc1)Nc1ccc(Br)c(C(F)(F)F)c1,13.8%,-29.7% (active),11.4%,30.2,22.5%,-8.74% (active),25.7,11.9%,35.4,1.19% (active),-4.72% (active),15.5,6.46% (active),19.8,1.94% (active),4.58% (active),11.8,13.8
Cc1cc(SCc2ccc(Cl)cc2Cl)nc(SCc2ccc(Cl)cc2Cl)n1,105%,103%,104%,97.8,88.2%,116%,99.5,102%,102,99.4%,114%,106,97.2%,101,92.8%,95.9%,100,97.4
CCN(CC)CCNc1ccc([N+](=O)[O-])c2sc3cc(Cl)ccc3c(=O)c12,9.3% (active),3.51% (active),3.32% (active),38.7,-37.6% (active),86.3%,15.1,71.5%,80.2,33.9%,103%,89.9,72.8%,40.2,24.6%,11.8%,47.3,66.6
COc1ccc(-c2c(NC(=O)Nc3ccc(Cl)c(C(F)(F)F)c3)cnn2-c2ccc(S(N)(=O)=O)cc2)cc1,7.38% (active),19.9%,28.5%,60.6,32.8%,68.4%,33.1,25.4%,49.6,89.9%,16.9%,39.3,24.3%,38.2,11.5%,14.5%,28.5,29.6
Nn1c(CN2CCN(c3cc4c(cc3F)c(=O)c(C(=O)O)cn4C3CC3)CC2)n[nH]c1=S,99.1%,102%,106%,108,102%,107%,97.3,103%,108,106%,98.3%,112,97.9%,105,93.4%,102%,92.7,103
C=CCOc1ccc(/C(Cl)=N/N=C(\Cl)c2cc(OC)c(OC)c(OC)c2)cc1,17%,70.3%,62.6%,97.5,84.3%,64.7%,64,77.1%,75.5,77.6%,47.6%,89.5,80.6%,68.3,42.8%,70.2%,75.6,67.9
COc1ccc(Cl)cc1NC(=O)c1cc2c([nH]1)-c1nc(N)sc1CCC2,79.4%,108%,101%,103,111%,98.4%,106,106%,108,92.7%,88.2%,102,103%,107,98.9%,110%,109,97.3
CC(C)(c1ccc(OCC(O)CNCc2ccco2)cc1)c1ccc(OCC(O)CNCc2ccco2)cc1 (stereo unspecified),31.5%,64.8%,92.3%,101,96%,105%,86.3,83%,75.7,93.2%,72.4%,88.7,89.5%,90.3,85.4%,60.2%,46.6,82.6
CC12CCC3C(CCC4CC(O)CCC43C)C1C/C(=C/O)C(=O)O2 (stereo unspecified),96.1%,91.3%,104%,111,134%,105%,105,103%,98.4,108%,106%,109,111%,102,102%,104%,103,97.8
COc1ccc(Cl)cc1NC(=O)c1cc2c(n1C)-c1nc(NC(=O)C(C)C)sc1CC2,79.1%,82.7%,81.8%,108,66%,82.9%,104,111%,83.4,90.5%,68.2%,53,93.8%,90.5,84.5%,44.6%,122,92.7
COc1ccc(/C=C2/C(=O)Nc3cc(Cl)c(-c4csc(N)n4)cc32)cc1,18.4%,39.3%,61.8%,85,70.1%,48.5%,56.1,17%,45.7,32.2%,23.5%,33.4,-14.4% (active),31.2,25%,36.2%,77.3,25.7
COc1ccc(Cl)cc1NC(=O)c1cc2c([nH]1)-c1nc(NC(=O)C(C)C)sc1CC2,77.9%,93.7%,107%,128,109%,78.1%,77.1,103%,93.4,93.9%,82.7%,105,114%,101,82.6%,80%,101,94.6
Cc1ccc2c(C3C(C#N)=C(N)Oc4cc5ccccc5cc43)cc(=O)oc2c1 (stereo unspecified),16.9%,21.9%,24.5%,49.7,67.6%,28.3%,39.7,-4.72% (active),51.6,11.8%,35.9%,47.9,-48.2% (active),27.1,17.9%,15.9%,58.9,24.1
